The values below come from PubChem BioAssay (NCATS).

Test [1] in a line: qHTS for Inhibitors of the Functional Ribonucleoprotein Complex (vRNP) of Lassa (LASV) Arenavirus: LASV Primary Screen - GLuc reporter signal (AID 1347082; calls by dose curve; tested in HEK293 reporter line; also: % is scaled to controls: 0 for no effect and ±100 for the full control effect; nearly all actives have a fitted effect of over 60% in size). A general note: Quantitative high-throughput screening tests each substance at several concentrations.
A short description of test [2]: qHTS for Inhibitors of the Functional Ribonucleoprotein Complex (vRNP) of Lassa (LASV) Arenavirus: Viability assay - alamar blue signal for LASV Primary Screen (AID 1347083; calls by dose curve; tested in HEK293 reporter line; also: % is scaled to controls: 0 for no effect and ±100 for the full control effect; nearly all actives have a fitted effect of over 80% in size).
Test [3] can be described thus: qHTS for Inhibitors of the Functional Ribonucleoprotein Complex (vRNP) of Lymphocytic Choriomeningitis Arenaviruses (LCMV): Viability assay - alamar blue signal for LCMV Primary Screen (AID 1347085; calls by dose curve; tested in HEK293 reporter line; also: % is scaled to controls: 0 for no effect and ±100 for the full control effect; nearly all actives have a fitted effect of over 80% in size).
The target in test [4] is Nucleoprotein (Lymphocytic choriomeningitis virus (strain Armstrong)) (UniProt P09992). Put plainly: qHTS for Inhibitors of the Functional Ribonucleoprotein Complex (vRNP) of Lymphocytic Choriomeningitis Arenaviruses (LCMV): LCMV Primary Screen - GLuc reporter signal (AID 1347086). Also: % is scaled to controls: 0 for no effect and ±100 for the full control effect; nearly all actives have a fitted effect of over 70% in size.
Sequence of Nucleoprotein (Lymphocytic choriomeningitis virus (strain Armstrong)) (P09992 whole entry, looked up): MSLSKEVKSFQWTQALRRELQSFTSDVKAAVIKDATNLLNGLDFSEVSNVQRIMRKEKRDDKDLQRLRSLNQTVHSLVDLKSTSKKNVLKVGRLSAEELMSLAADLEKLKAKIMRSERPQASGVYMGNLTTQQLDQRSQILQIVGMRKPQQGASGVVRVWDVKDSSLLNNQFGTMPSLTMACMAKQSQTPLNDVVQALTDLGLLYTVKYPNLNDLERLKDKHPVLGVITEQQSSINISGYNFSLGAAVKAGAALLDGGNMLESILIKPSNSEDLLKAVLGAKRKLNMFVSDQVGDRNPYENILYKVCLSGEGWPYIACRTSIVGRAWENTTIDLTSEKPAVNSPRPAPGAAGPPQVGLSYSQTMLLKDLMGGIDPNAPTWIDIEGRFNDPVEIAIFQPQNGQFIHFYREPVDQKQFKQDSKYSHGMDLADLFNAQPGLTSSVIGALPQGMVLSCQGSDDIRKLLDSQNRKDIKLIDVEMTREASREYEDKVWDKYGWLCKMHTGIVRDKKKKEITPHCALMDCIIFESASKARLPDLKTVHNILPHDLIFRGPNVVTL
A short description of test [5]: Primary qHTS to identify inhibitors of SARS-CoV-2 cell entry (AID 1645846). Also: nearly all actives have a fitted effect of over 45% in size. The conditions noted are these: activity change, negative = inhibition: at 57.1 µM (top of the series) unless noted. The method, boiled down: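 Data are normalized to wells receiving SARS-CoV-2-S pseudoparticles and those given bald particles. Entry signal was luciferase luminescence in stable hACE2 Expi293F cells, 48 hr post-infection, after 1 hr compound pretreatment.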

A short description of test [6]: qHTS profiling of the MIPE4 collection as inhibitors of Plasmodium falciparum (3D7) proliferation (AID 743344; call rule not given here;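 also: scaled between DMSO vehicle wells and 0.29 µM artemisinin as full inhibition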). As to conditions: P. falciparum 3D7 in erythrocytes, SYBR Green DNA fluorescence, 72 h; at 28.5 µM (top of the series) unless noted. The method, boiled down:
(§1)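 Parasite DNA was quantified by SYBR Green I fluorescence (ex 485, em 535 nm) after overnight lysis in saponin/Triton buffer at room temperature. Cultures at 0.3% parasitemia and 2.5% hematocrit were first exposed to compound for 72 h at 37 C; signals were normalised to artemisinin (0.29 uM) and vehicle wells.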

A short description of test [7]: qHTS profiling of the MIPE4 collection as inhibitors of Plasmodium falciparum (DD2) proliferation (AID 743345; call rule not given here). As to conditions: P. falciparum Dd2 in erythrocytes, SYBR Green DNA, 72 h; at 28.5 µM (top of the series) unless noted. The method, boiled down:
as §1

The nature of test [8]: qHTS profiling of the MIPE4 collection as inhibitors of Plasmodium falciparum (DD2) proliferation (Rep 2) (AID 743346; call rule not given here). The conditions noted are these: P. falciparum Dd2 in erythrocytes, SYBR Green DNA, 72 h; at 28.5 µM (top of the series) unless noted. The method, boiled down:
as §1

Test [9] is described as follows: Cytotoxicity counterscreen for inhibitors of SARS-CoV-2 cell entry (AID 1645845). Also: % is scaled to controls: 0 for no effect and ±100 for the full control effect; nearly all actives have a fitted effect of over 50% in size. A digest of the protocol: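 ATP-content luminescence (ATPLite 1step, 15 min RT) read after 48 h compound exposure of Expi293F cells stably expressing human ACE2; normalized to cells-only wells and media-only wells.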

The structures appear in SMILES notation. Results filed as inconclusive are left out. Calls of active or inactive are those of the source. Unless noted, calls follow the shape of the full dose curve. Numbered stars: 1 amine (or outer) side, 2 acyl side, 3 side chain; on linkers, the order of the positions; unused ones are H or OH. Bridge positions count the residues as written; N and C are the ends. Square brackets hold non-standard residues; d marks the D form. Peptide text beside a SMILES is read from it. I, II: the chains in the order shown. Actinocin(9to1) = Cc1c2oc3c(C)ccc(C(=O)[*:1])c3nc-2c(C(=O)[*:2])c(N)c1=O; NMeV = CN[CH](C(=O)O)C(C)C; Sar = CNCC(=O)O

Regarding `Cc1c2oc3c(C)ccc(C(=O)NC4C(=O)NC(C(C)C)C(=O)N5CCCC5C(=O)N(C)CC(=O)N(C)C(C(C)C)C(=O)OC4C)c3nc-2c(C(=O)NC2C(=O)NC(C(C)C)C(=O)N3CCCC3C(=O)N(C)CC(=O)N(C)C(C(C)C)C(=O)OC2C)c(N)c1=O` (stereo not drawn) (I: TVP[Sar][NMeV] / II: TVP[Sar][NMeV]; ester I:1-I:C, II:1-II:C; linker I:N-II:N via Actinocin(9to1); configuration not given here), the Potency result in test [1], in test [2], in test [3] and in test [4] was “inactive” throughout. Besides, in test [5], the activity change, negative = inhibition is -91.5% [at 27.1 µM].

As for `C[C@@H](c1ncncc1F)[C@](O)(Cn1cncn1)c1ccc(F)cc1F`, the parasite growth, % of DMSO control in test [6] came to 65.8%. Moreover, in test [7], the parasite growth remaining, % of DMSO control (lower = more inhibition) is 104%. Besides, in test [8], the parasite growth, % of control (lower = inhibition) worked out at 115%. The Potency entry in [1], in [2], in test [3], in test [4] and in test [9] was “inactive” each time.
